Structures can show the parent of a compound that is named as a salt. ± gives the standard deviation of the averaged measurements.
System: Listeria monocytogenes 10403S
Test: growth inhibition relative to ceftriaxone-alone control; higher = stronger potentiation of ceftriaxone growth inhibition
Conditions: 10 µM; ceftriaxone 1 ug/ml; 12 h
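Further: End-point A600 read in BHI broth at 37 °C with 2% DMSO, inhibition computed as (1 − OD with compound plus ceftriaxone ÷ OD with ceftriaxone only) × 100.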

Row | Compound | growth inhibition [%]
1 | CCN1CCN(c2ccc(Nc3cc(N(C)C(=O)Nc4c(Cl)c(OC)cc(OC)c4Cl)ncn3)cc2)CC1 | 12.2 ± 5.4
2 | N#Cc1c(O)c2c(-c3ccc(-c4ccccc4O)cc3)csc2[nH]c1=O | 40.8 ± 15
3 | CNC(=O)c1cc(-c2ccc(F)cc2)cc(-c2ccc(S(=O)(=O)N3CCCC3)cc2)c1N | -4.95 ± 15
4 | CC(C)c1ccc(Nc2nccc(-c3cnn4ncccc34)n2)cc1 | -0.923 ± 0.22
5 | Nc1cc(C(F)(F)F)c(-c2cc(N3CCOCC3)nc(N3CCOCC3)n2)cn1 | 47 ± 35
6 | COc1cc2c(cc1Nc1nc(Nc3ccsc3C(N)=O)c3cc[nH]c3n1)N(C(=O)CN(C)C)CCC2(C)C | -4.89 ± 0.71
7 | CCn1c(-c2nonc2N)nc2c(C#CC(C)(C)O)ncc(OC3CCNCC3)c21 | 77 ± 1.4
8 | NC(=O)c1cccc(Nc2nccc(Nc3cccc(F)c3)n2)c1 | -4.52 ± 12
9 | N#CC(=C(/N)Sc1ccccc1N)/C(C#N)=C(\N)Sc1ccccc1N | 51.1 ± 42
10 | Cc1cn(-c2cc(NC(=O)c3ccc(C)c(Nc4nccc(-c5cccnc5)n4)c3)cc(C(F)(F)F)c2)cn1 [Nilotinib (AMN-107)] | 46.8 ± 3.8
11 | c1cncc(CN2CCC(n3ncc4c(N5CCOCC5)nc(-c5ccc6[nH]ccc6c5)nc43)CC2)c1 | 37.1 ± 17
12 | Nc1cccc(-c2cc3c(Oc4cccc(O)c4)ncnc3[nH]2)c1 | -3.72 ± 8.2
13 | Cc1cc(CN2CCN(c3c(Br)cnc4nc(-c5ccc(N6CCN(C)CC6)cc5)[nH]c34)CC2)no1 | 40.4 ± 40
14 | COc1cc(Nc2ncc(-c3ccccc3)o2)cc(OC)c1OC | 1.14 ± 0.11
15 | CCN1CCC(CC(=O)Nc2n[nH]c3nc(-c4cccs4)c(Br)cc23)CC1 | 7.98 ± 1.7
16 | Fc1cccc(COc2ccc(Nc3ncnc4sc(-c5ccco5)cc34)cc2Cl)c1 | 6.89 ± 3.7
17 | FC(F)(F)c1ccc(Nc2nc3ccc(Oc4ccnc(-c5ncc(C(F)(F)F)[nH]5)c4)cc3[nH]2)cc1 [Raf265 Derivative] | 49.3 ± 21
18 | Nc1ncnc2c1c(-c1cnc3[nH]ccc3c1)nn2C1CCCC1 | 42.9 ± 23
19 | CS(=O)(=O)Nc1cccc(-c2ccc3c(NC(=O)C4CC4)n[nH]c3c2)c1 | -6.98 ± 15

Row | Compound | growth inhibition [%]
20 | Cc1ccc(NC(=O)c2ccoc2)cc1-c1ccc(C(=O)NCC2CC2)cc1 | 16.8 ± 3.1
21 | CCS(=O)(=O)N1CC(CC#N)(n2cc(-c3ncnc4[nH]ccc34)cn2)C1 | 20.4 ± 0.71
22 | CNC(=O)c1cccc(-c2ccc3c(N4CCOC[C@@H]4C)nc(N4CCOC[C@@H]4C)nc3n2)c1 | 1.51 ± 0.18
23 | COc1cc(N2CCN(C(C)C)CC2)ccc1Nc1nc(Nc2ccc(F)cc2C(N)=O)c2cc[nH]c2n1 | -11.9 ± 7
24 | COc1cc(Nc2c(C#N)cnc3cc(OCCCN4CCN(C)CC4)c(OC)cc23)c(Cl)cc1Cl [Bosutinib (SKI-606)] | 72.2 ± 1.1
25 | O=C(NOCC1CC1)c1ccc(F)c(F)c1Nc1ccc(I)cc1Cl | 8.54 ± 25
26 | c1ccc(Oc2ccc(Nc3ncc(-c4ccccc4)o3)cc2)cc1 | -0.487 ± 1.7
27 | Cn1cnc2c(F)c(Nc3ccc(Br)cc3Cl)c(C(=O)NOCCO)cc21 [AZD6244 (Selumetinib)] | 0.682 ± 22
28 | COC(=O)Nc1nc2ccc(Oc3ccc(NC(=O)Nc4cccc(Cl)c4)cc3)cc2[nH]1 | -4.18 ± 4.6
29 | CCc1nccc2c1nc(-c1nonc1N)n2CC | -8.48 ± 4.8
30 | CC(C)(C)c1nc(-c2cccc(NS(=O)(=O)c3c(F)cccc3F)c2F)c(-c2ccnc(N)n2)s1 | 56.2 ± 26
31 | CNC(=O)CN1CCC(Oc2cc3c(Nc4cccc(Cl)c4F)ncnc3cc2OC)CC1 | 0.347 ± 1.9
32 | FC(F)c1nc2ccccc2n1-c1nc(N2CCOCC2)nc(N2CCOCC2)n1 | 19.6 ± 15
33 | COc1cccc(Nc2nccc(-c3cnn4ncccc34)n2)c1 | -2.59 ± 1.4
34 | CN1CCN(c2ccc3nc(-c4c(N)c5c(F)cccc5[nH]c4=O)[nH]c3c2)CC1 [Dovitinib Dilactic Acid (TKI258 Dilactic Acid)] | 33.4 ± 20
35 | CCC(=O)N1CCN(c2ccc(-n3c(=O)ccc4cnc5ccc(-c6cnc7ccccc7c6)cc5c43)cc2C(F)(F)F)CC1 [Torin 1] | -4.1 ± 10
36 | CCc1cccc(CC)c1NC(=O)N1Cc2[nH]nc(NC(=O)c3ccc(N4CCN(C)CC4)cc3)c2C1 | 33.1 ± 4.9
37 | O=C1NC(=O)/C(=C\c2ccc3nccnc3c2)S1 | 13.5 ± 10
38 | Cc1ccc(Nc2nccc(N(C)c3ccc4c(C)n(C)nc4c3)n2)cc1S(N)(=O)=O [Pazopanib HCl] | 20.4 ± 13
